In PubChem BioAssay AID1851 (National Center for Advancing Translational Sciences (NCATS), 2009) one finds AC50 and activity, negative = inhibition data, which are given here for 93 molecules.

“And” between values parts separate entries of the source, which are not always exact repeats. Identical values can stand only once. Out of some 16,000 compounds screened, about 5,800 (36%) were called active. Roughly 23% stayed inconclusive and do not appear here. The list shows a part of the results. Values without a mark were called inactive. Calls come from the whole dose curve; as a rule, active = well fitted curve in the direction sought with a large enough effect; inconclusive = small, poorly fitted or top-dose-only effect, or effect the other way; inactive = no such curve, though single readings can be large or run the other way.

One may read the AC50 as the concentration at which the activity in the assay is half-maximal.
% is set by controls: 0 for no effect and ±100 for the full control effect.

Cytochrome P450 2C19 (Homo sapiens), sequence (P33261 whole entry, looked up): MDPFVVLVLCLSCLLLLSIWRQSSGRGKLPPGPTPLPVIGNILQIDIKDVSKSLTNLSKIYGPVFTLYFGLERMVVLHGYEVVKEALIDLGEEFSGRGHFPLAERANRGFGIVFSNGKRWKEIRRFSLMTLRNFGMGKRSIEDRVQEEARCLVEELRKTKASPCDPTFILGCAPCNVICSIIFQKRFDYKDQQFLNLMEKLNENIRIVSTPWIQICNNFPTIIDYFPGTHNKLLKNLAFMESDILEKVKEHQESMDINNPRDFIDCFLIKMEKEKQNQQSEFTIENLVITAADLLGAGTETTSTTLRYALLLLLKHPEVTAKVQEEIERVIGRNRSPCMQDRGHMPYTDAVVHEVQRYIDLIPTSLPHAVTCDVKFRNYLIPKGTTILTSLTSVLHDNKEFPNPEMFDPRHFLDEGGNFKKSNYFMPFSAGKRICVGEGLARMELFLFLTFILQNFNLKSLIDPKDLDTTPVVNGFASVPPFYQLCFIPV

The assay concerns the target Cytochrome P450 2C19 (Homo sapiens) (UniProt P33261). Briefly: Cytochrome panel assay with activity outcomes. The conditions noted are these: recombinant CYP, pro-luciferin dealkylation, luminescence, p450-cyp2c19; series mostly up to 57.1 µM.
As for `Cc1cnc(CNc2ncncc2-c2ccccc2CN(C)C)cn1`, the AC50 result is “inactive”.

In the case of `Cc1ccc(-c2cc(C(=O)NCc3ccco3)c3ccccc3n2)s1`, the concentration at half-maximal activity (AC50) is 3.98 µM (active). Same read-out and setting: the result for `O=C(CSCC(=O)OCn1nnc2ccccc2c1=O)Nc1ccc(Cl)cc1` reads 11.2 µM (active); that for `O=C(O)c1ccccc1C(=O)NNc1ccc(F)cc1`, “inactive”; that for `CS(=O)(=O)Nc1c(O)ccc2c1CCC[C@H]2C1=NCCN1`, “inactive”. Still for that read-out and setting: under `CC(C)NC(=O)c1ccccc1NC(=O)/C=C/c1ccc([N+](=O)[O-])cc1` stands “inactive”; under `Cc1ccc(S(=O)(=O)Oc2ccc(C3C4=C(CCCC4=O)OC4=C3C(=O)CCC4)cc2)cc1`, 4.47 µM (active); under `Cc1noc(C)c1-c1nc(N2CCN(C)CC2)c2ccccc2n1`, “inactive”. Same read-out and setting: the result for `CCOC(=O)c1c(C)nc2c(c1-c1ccccc1)C(=O)CC(C)(C)C2` reads 7.08 µM (active); that for `Cc1sc(NC(=O)C2CCCCC2C(=O)O)c(C(N)=O)c1C` (stereo not drawn), “inactive”. As for `Cc1ccc(C(=O)c2c[nH]c(C(=O)NCCCN3CCOCC3)c2)cc1`, the AC50 entry is “inactive”. As for `Fc1ccc(Nc2nc(-c3ccoc3)nc3ccccc23)cc1`, the AC50 entry was “inactive”. On the same count and under the same terms, under `Nc1nnnn1/N=C\c1ccc(Cl)c([N+](=O)[O-])c1` stands 0.2 µM (active); under `CCOc1ccc(N2C(=O)c3cccnc3C2=O)cc1`, “inactive”. As for `O=C(Nc1nnc(SCc2ccc(Cl)cc2Cl)s1)C1COc2ccccc2O1` (stereo not drawn), the AC50 is 2.51 µM (active). On to `Cc1occc1C(=O)NNC(=O)Cc1ccccc1`, for which the AC50 is 10 µM (active).

On to `COC(=O)N1CCC2(CC1)CCN(c1cccc(-c3ccccc3)c1)CC2`, for which the AC50 entry was “inactive”. On the same count and under the same terms, under `CCOC(=O)c1c(-c2ccc(OC)cc2)csc1NC(=O)CCN1C(=O)c2ccccc2C1=O` stands 5.62 µM (active). As to `Cc1cnc(CNc2ncncc2-c2ccc3c(c2)OCO3)cn1`, the AC50 entry is “inactive”. The same measure, in the same setting: under `CC(C)CN1CCC2(CC1)CCN(S(=O)(=O)c1ccccc1)CC2` stands “inactive”. The same measure, in the same setting: under `Cc1cccc(-n2nc([N+](=O)[O-])c(=NCc3cccnc3)n2O)c1` stands 6.31 µM (active); under `Cc1ccc(OCC(=O)Nc2ccccc2-c2ccccc2)cc1`, 3.55 µM (active).

As to `CC1(C)C(=O)C(c2ccccc2)=C2CN3C(=O)N(CCc4ccccc4)C(=O)C3(Cc3ccc(C(F)(F)F)cc3)C=C21` (stereo not drawn), the AC50 entry was “inactive”. Take `Cc1cnc(CNc2cc(-c3cccc(C#N)c3)ncn2)cn1`: the AC50 result is “inactive”. Regarding `NNc1nncc2ccccc12`, the AC50 result is “inactive”.

Consider `COc1ccccc1CNc1ccnc(-c2ccccc2Cl)n1`, for which the half-maximal activity concentration (AC50) was 1.58 µM (active). The same measure, in the same setting: under `c1ccc2cc(-c3csnn3)ccc2c1` stands 3.98 µM (active); under `O=C(O)CP(=O)(O)O`, “inactive”.

Consider `O=C(Oc1ccccc1)N1CCC2(CCCN(c3cccc(-c4ccccc4)c3)C2)CC1`, for which the AC50 entry was “inactive”. As to `O=C(O)CCC(=O)c1ccc2ccc3cccc4ccc1c2c34`, the activity, negative = inhibition is 25.1% [at 11.4 µM]. With `Cc1cc(Cc2c(C)c(C)c(Cc3cc(C)cc(C(C)(C)C)c3O)c(C)c2C)c(O)c(C(C)(C)C)c1`, the activity, negative = inhibition was 37.4% [at 11.4 µM].

Take `COc1ncc2ncc(=O)n(C)c2n1`: the AC50 entry is “inactive”. As for `O=c1c(CCc2ccccc2)nc2cncnc2n1Cc1ccc(F)cc1`, the half-maximal activity concentration (AC50) is 6.31 µM (active).

In the case of `Cc1nn2c(C)nc3sc4c(c3c2nc1=O)CC(C)(C)OC4`, the AC50 result is “inactive”. Turning to `CCCc1cc2c(cc1NC(=O)c1ccc(Br)cc1)OCO2`, the concentration at half-maximal activity (AC50) was 0.0794 µM (active).

`O=C(O)CSc1sc(=S)sc1SCC(=O)O`: the AC50 was 10 µM (active). Still for that read-out and setting: under `CC[n+]1c(/C=C/Nc2ccccc2)oc2ccccc21` stands “inactive”; under `COc1ccccc1NC(=O)CSc1nc2ccccc2cc1Cc1ccccc1`, 0.0398 µM (active); under `COc1ccc(C(NC(=O)c2ccc(-c3ccccc3)cc2)c2ccccc2)cc1` (stereo not drawn), “inactive”. Take `COc1ccc(NC(=O)C23CC4CC(C2)CC(n2cnc(Br)n2)(C4)C3)c(C)c1`: the AC50 entry was “inactive”. The same measure, in the same setting: the result for `COc1ccccc1/C=C/C(=O)c1ccc(Cl)cc1` reads 2.24 µM (active); that for `COc1ccc(OCc2nnc(SCC(=O)N3c4ccccc4Sc4ccc(Cl)cc43)o2)cc1`, 6.31 µM (active). Still for that read-out and setting: the result for `Cc1ccc(S(=O)(=O)Nc2cc(=O)[nH]c3c2CCC3)cc1` reads 0.631 µM (active). Regarding `O=c1cc(N2CCC(Cc3ccccc3)CC2)[nH]c(=O)n1C1CCCCC1`, the AC50 was 3.16 µM (active). Same read-out and setting: the result for `FC(F)(F)c1ccccc1-c1cncnc1NCc1cccs1` reads 20 µM (active).

In the case of `Cc1noc(C)c1C(=O)N1CCC2(CCN(C(=O)Nc3ccccc3)CC2)CC1`, the AC50 result was “inactive”. The same measure, in the same setting: under `CN1CCN(c2ncncc2-c2ccccc2C(F)(F)F)CC1` stands 15.8 µM (active); under `COC(=O)c1sccc1-c1ccc(C(=O)Nc2cccnc2)o1`, 3.16 µM (active); under `O=C(NNc1nc2ccccc2s1)C1CC1`, 15.8 µM (active).

Consider `O=S(=O)(c1cccc(C(F)(F)F)c1)N1CCC(c2cc(-c3cccc4ccccc34)n[nH]2)CC1`, for which the AC50 was 7.08 µM (active). For the molecule `CC(=O)[C@H]1CC[C@@H]2[C@H]3CC=C4C[C@@H](O)CC[C@]4(C)[C@H]3CC[C@]12C`, the AC50 entry was “inactive”. The same measure, in the same setting: under `COC(=O)C[C@@H]1O[C@H]1[C@H](C)[C@@H](OC)C(C)C` stands 3.98 µM (active); under `C=C1CC[C@H](O)C/C1=C/C=C1\CCC[C@]2(C)[C@H]1CC[C@H]2[C@@H](C)/C=C\[C@@H](C)C(C)C`, “inactive”. On the same count and under the same terms, the result for `CCOC(=O)c1c(NC(=O)c2ccc(N3CCOCC3)c([N+](=O)[O-])c2)sc(C)c1C` reads “inactive”. For `N[C@@H](C(=O)O)c1ccc(O)c(C(=O)O)c1`, the AC50 result is “inactive”. The same measure, in the same setting: the result for `C/C(=N\NC(=O)c1[nH]c2c([N+](=O)[O-])cc(C)cc2c1-c1ccccc1)c1cccnc1` reads 4.47 µM (active).

With `O=C(CN1C(=O)c2ccccc2C1=O)NCC(=O)OCC(=O)c1ccc(Br)cc1`, the AC50 result was “inactive”. Same read-out and setting: under `O=C1c2ccccc2NC(c2ccc(F)cc2)N1Cc1ccco1` (stereo not drawn) stands 3.55 µM (active).

As to `COc1ccc2c(c1)c(CC(=O)OCC(=O)O)c(C)n2C(=O)c1ccc(Cl)cc1`, the activity, negative = inhibition was -14.1% [at 25.6 µM]. Take `COc1cccc(-c2csc(N3CCN(C(=S)Nc4ccccc4)CC3)n2)c1`: the half-maximal activity concentration (AC50) is 1.78 µM (active). The same measure, in the same setting: under `CC(=O)OCC1=C(C(=O)O)N2C(=O)[C@@H](NC(=O)Cc3cccs3)[C@@H]2SC1` stands “inactive”. With `COc1ccc2c(c1OC)C(=O)OC2[C@H]1c2c(cc3c(c2OC)OCO3)CCN1C` (stereo partly drawn), the half-maximal activity concentration (AC50) was 2.51 µM (active). Same read-out and setting: under `Cc1ccc(NC(=O)C(C)N2C(=O)C3C4CC(C(Br)C4Br)C3C2=O)cc1` (stereo not drawn) stands 12.6 µM (active). Take `CCc1ccc2[nH]c(O)c(N=Nc3nc(-c4ccccc4)cs3)c2c1`: the AC50 is 15.8 µM (active). In the case of `NCC[C@H](O)C(=O)N[C@H]1C[C@@H](N)[C@@H](O[C@H]2O[C@@H](CN)[C@@H](O)[C@@H](O)[C@@H]2O)[C@@H](O)[C@@H]1O[C@H]1O[C@@H](CO)[C@@H](O)[C@@H](N)[C@@H]1O`, the AC50 entry is “inactive”.

Regarding `CSc1nncc(/C(C)=N\Nc2ccccc2)n1`, the AC50 is 5.01 µM (active). On the same count and under the same terms, the result for `COC(=O)[C@@H]1CC[C@H](C)[C@@H](c2ccc(C)cc2)N1C(=O)c1ccc(/C=N\OC[C@@H](O)[C@H]2O[C@H]3OC(C)(C)O[C@H]3[C@@H]2O)cc1` reads 0.631 µM (active); that for `O=C(N/N=C/C1C(c2ccccc2)C1(Cl)Cl)c1cccc(Br)c1` (stereo not drawn), 7.08 µM (active); that for `CCS(=O)(=O)N1CCC(C(=O)NCc2ccco2)CC1`, “inactive”. On to `COc1ccc(CNC(=O)c2csc(Cc3ccc(OC)cc3)n2)cc1`, for which the AC50 is 8.91 µM (active). Still for that read-out and setting: the result for `COc1ccccc1N1CCN(C[C@@H](O)COc2cccc3ccccc23)CC1` reads 6.31 µM (active) and 7.94 µM (active) and 1.58 µM (active); that for `CO[C@]1(NC(=O)[C@H](C(=O)O)c2ccc(O)cc2)C(=O)N2C(C(=O)O)=C(CSc3nnnn3C)CO[C@H]21`, “inactive”; that for `CC(C(=O)NC1CCCC1)N(C(=O)c1snc(C(N)=O)c1N)c1ccc2c(c1)OCCO2` (stereo not drawn), 15.8 µM (active). For `CCn1c(CC(C)C)n[nH]c1=S`, the AC50 entry was “inactive”. Same read-out and setting: under `C#CCSc1nnc(-c2sc(-c3ccccc3)nc2C)n1C` stands 2.51 µM (active); under `CC1(C)C(=O)C(c2ccccc2)=C2CN3C(=O)N(CCc4ccccc4)C(=O)C3(Cc3ccccc3)C=C21` (stereo not drawn), “inactive”. As for `C#CCN(C)Cc1ccccc1`, the AC50 result is “inactive”. Still for that read-out and setting: under `NCCCCCC(=O)O` stands “inactive”. On the same count and under the same terms, under `COc1cccc(/C(O)=C2/C(=O)C(=O)N(CCCN3CCOCC3)C2c2ccncc2)c1` (stereo not drawn) stands “inactive”; under `Cc1nc(C(=O)Nc2cccc(Cl)c2Cl)nn1-c1cc(OC(C)C)c(Cl)cc1Cl`, 7.08 µM (active). The same measure, in the same setting: under `CSc1ccc(CNc2ccc(Cl)cc2)cc1` stands 0.02 µM (active); under `CNc1nc(Cl)nc(NC(C)(C)C)n1`, 14.1 µM (active). Consider `Cc1ccc2cc(CCNC(=O)c3ccc(Br)o3)c(=O)[nH]c2c1`, for which the AC50 is 2.24 µM (active). `Cc1cc2nc(-c3ccc(SCC(=O)N4CCc5ccccc54)nc3)[nH]c2cc1C`: the AC50 is 3.98 µM (active).

In the case of `Cc1ccc(Nc2nc(Cl)nc(N(C)C#N)n2)cc1`, the AC50 was 25.1 µM (active). Still for that read-out and setting: the result for `CCCC(=O)N=C1SC2CS(=O)(=O)CC2N1c1ccc(CC)cc1` (stereo not drawn) reads 7.08 µM (active).

With `COc1ccc(S(=O)(=O)N2CCCN(CC(=O)Nc3ccc(OC)c(Cl)c3)CC2)cc1`, the concentration at half-maximal activity (AC50) is 0.0631 µM (active). The same measure, in the same setting: the result for `CCCc1c(-c2ccc(O)cc2)nn(-c2ccc(O)cc2)c1-c1ccc(O)cc1` reads “inactive”. Consider `CC(=O)OC[C@@H]1O[C@H](C/C=N\O[C@@H]2O[C@H](COC(C)=O)[C@@H](OC(C)=O)[C@H](OC(C)=O)[C@H]2OC(C)=O)C=C[C@@H]1OC(C)=O`, for which the activity, negative = inhibition is 12.3% [at 11.4 µM].

On to `Cn1c(=O)n(C)c2cc(/C=N/NC(=O)c3ccc(Cl)cc3Cl)ccc21`, for which the AC50 was 3.98 µM (active). As to `c1c[nH]c(CN2CCOCC2)n1`, the activity, negative = inhibition is -4.4% [at 11.4 µM].

As to `CCN(CC)CCNC(=O)c1cc(Cl)c(N)cc1OC`, the AC50 result is “inactive”. Same read-out and setting: the result for `COCCNC(=O)c1cc2c3ccccc3n(C)c2s1` reads 11.2 µM (active).
